# Rows were chosen to be rich in hits. Some 4.7% of all compounds tested hit in one or more screens of this group.
# eIF4H FP inh: inhibitors of RNA binding by human eIF4H | 290,000 compounds, 0.94% hits | inhibition, % at 35 µM | eIF4H fluorescence polarization binding assay | Q15056 | AID 2012;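 further: calls also rest on retests at 20 µM and on dose response follow-up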
# Efflux pump mplx: antifungal efflux pump inhibition, Nile Red retention | S. cerevisiae Candida pump triplex | inhibition, % at 10 µM | 330,000 compounds, 0.44% hits;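 active means plate passing quality check with inhibition over a set limit, or well fluorescence over plate mean plus 4 SD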;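 further: Nile Red retained in pooled yeast measured as flow cytometry median fluorescence; 0% = buffer negative control and 100% = Enniatin B positive control; higher means more Nile Red kept so more efflux inhibition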
# PABP FP inh: PABP-poly(A) binding inhibition; AID 2014; 290,000 compounds, 1% hits; inhibition, % at 35 µM; PABP-poly(A) RNA binding, fluorescence polarization;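 further: calls also rest on retests at 20 µM and on dose response follow-up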
# ALR H2O2 inh: human ALR oxidase inhibition via reduced H2O2; P55789; purified ALR, DTT oxidation, H2O2 HRP-luminol luminescence; inhibition, % (concentration not given with the values); 290,000 compounds, 3.8% hits; AID 485317;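 active means mean replicate inhibition above about 79%, with every replicate also reaching it, limit read from the data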
# Target sequence (P55789 whole entry, looked up): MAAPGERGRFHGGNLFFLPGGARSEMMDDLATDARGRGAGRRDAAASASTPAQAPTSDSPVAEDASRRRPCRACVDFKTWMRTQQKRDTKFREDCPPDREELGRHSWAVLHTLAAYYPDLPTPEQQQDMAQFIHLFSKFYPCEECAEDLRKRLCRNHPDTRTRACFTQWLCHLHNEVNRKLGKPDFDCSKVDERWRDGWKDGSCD
# MLLE-PAM2 inh: inhibitors of microRNA-mediated deadenylation, human PABP1 MLLE binding | P11940 | GST-MLLE / FITC-PAM2 fluorescence polarization | inhibition, % at 20 µM | 360,000 compounds, 0.36% hits | AID 588489; in the data active means inhibition above about 35%, passing the limit was not always enough;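 further: plate controls were DMSO wells with GST-MLLE for no effect and wells lacking GST-MLLE protein for full effect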
# UBC9 SUMO inh: SUMOylation inhibition. P63279. HTRF SUMOylation assay, SAE1/SAE2 + UBC9, in vitro. inhibition, % at 35 µM. 290,000 compounds, 0.36% hits. AID 2006; in the data active means inhibition above about 50%, passing the limit was not always enough
# Target sequence (P63279 whole entry, looked up): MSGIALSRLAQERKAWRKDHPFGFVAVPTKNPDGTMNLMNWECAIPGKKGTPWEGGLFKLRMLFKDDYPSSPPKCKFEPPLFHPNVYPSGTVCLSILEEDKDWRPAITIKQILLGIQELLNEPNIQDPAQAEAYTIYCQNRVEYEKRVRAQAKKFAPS
# Active calls of the source: *; x = no result shown; + = active, no number. Unless noted, how the calls were made is not given here.
SMILES,eIF4H FP inh,Efflux pump mplx,PABP FP inh,ALR H2O2 inh,MLLE-PAM2 inh,UBC9 SUMO inh
O=C(c1cccc2ccccc12)n1nnc2ccccc21,x,0,x,94*,x,x
Cn1c(SCC(=O)Nc2cccc3ccccc23)nc(O)cc1=O,-6,0,-3,98*,-8,6
Nc1nn(-c2ccccc2)c(N)c1N=Nc1ccc2c(c1)OCO2,5,0,29,95*,-1,23
CCN(CC)CCNS(=O)(=O)c1ccc(C(=O)NN)cc1,-9,0,-3,98*,14,12
NCCCCCc1nnc(SCc2cccc(Cl)c2)o1,-4,0,-2,-9,-13,-5
Cc1cc(-c2n[nH]c(=S)n2/N=C/C(Cl)=C/c2ccccc2)n[nH]1,-8,0,-11,96*,-19,15
O=S1(=O)C=C[C@@H](CO)N1Cc1ccc(Br)cc1,x,x,x,x,-4,x
O=C(O)c1cc(-c2ccccc2)c(N2CCOCC2)s1,-3,0,-7,99*,28,-10
O=C(Nc1cccc([N+](=O)[O-])c1)N1CCCCCC1,-2,0,-10,-2,5,-19
C=CCc1cccc2cc(C(=O)Nc3ccc(F)cc3)c(=O)oc12,-3,0,-1,-4,11,0
OCCCNC(=S)Nc1ccc(Nc2ccccc2)cc1,-3,0,70,99*,-31,8
Cc1cc(Cl)ccc1-c1nc(NC(C)C)nc2ccsc12,x,x,x,x,-1,x
Oc1c(Cl)cc(Cl)cc1CNc1nc2ccccc2[nH]1,-7,0,11,99*,-2,0
CCCC(C)NC(=O)c1cc(S(=O)(=O)N2CCCCCC2)ccc1OC (stereo not given),x,0,x,x,6,x
CCOC(=O)c1ccc(NC(=O)c2ccco2)cc1,-4,0,1,0,-4,5
CCCCCCCCNC(=O)c1cccnc1SCC(=O)Nc1ccc(OC)cc1OC,64*,-2,6.4*,-1,-5,-12
COc1cccc(C(=O)OC(C)C(=O)NCC2CCCCC2)c1 (stereo not given),x,0,x,1,-8,x
Cc1c(Cl)cccc1-n1c(-c2cccnc2)n[nH]c1=S,-5,0,-3,80*,-27,12
NS(=O)(=O)c1ccc(NC(=S)NC(=O)c2cccs2)cc1,-6,0,0,11,31,21
C=Cc1ccc(C2=CC(=O)C[C@H](c3ccc(OC)cc3)C2)cc1,x,0,x,2,-17,x
CC(C)NC(=O)CSc1nc(Cc2ccccc2)nc2ccccc12,-10,0,4,x,18,3
COc1cc(C=C2C(=O)c3ccccc3C2=O)cc(OC)c1OC,12,0,2,97*,-11,-13
C/C(=N\NC(=O)c1cc(-c2ccco2)nc2ccccc12)c1cccnc1,82*,0,+,18,0,60*
CCN(CC(=O)NC1CCS(=O)(=O)C1)C(=O)/C=C/c1cccs1 (stereo not given),4,0,-4,6,-2,14
COc1cc(/C=N\NC(=O)Cn2nnc3ccccc32)cc(OC)c1OC,5,0,4,-4,2,-9
SMILES,eIF4H FP inh,Efflux pump mplx,PABP FP inh,ALR H2O2 inh,MLLE-PAM2 inh,UBC9 SUMO inh
COc1ccc(NCc2nnc(SCC(=O)Nc3ccccc3OC)o2)cc1,-5,1,0,19,36,14
CCc1ccccc1NC1=CC(=O)CC(C)(C)C1,1,0,-9,2,7,11
CC(=O)c1ccc(N=Cc2c(O)n(-c3cc(Cl)ccc3N3CCOCC3)c(=O)c3ccccc23)cc1,-6,0,12,x,-12,-4
CCOC(=O)/C(=N/Nc1ccccc1)N1CCCc2ccccc21,44,0,-2,94*,-6,18
CC(=O)NC(=S)c1c(N)n(Cc2ccccc2)c(=O)n(C)c1=O,-11,0,-3,12,x,-6
O=C(Nc1ccc(N2CCOCC2)cc1)c1ccc(COc2ccccc2)cc1,-13,0,7,-6,4,8
O=C(Cc1coc2cc(O)ccc12)NNC(=O)c1ccc(Br)s1,x,0,x,99*,-21,x
C=C(C)C(=O)Nc1cccc(C2=NOC3(C2)C[C@H](C(N)=O)N(C(=O)/C=C/C)C3)c1 (stereo not given in full),88*,0,68*,x,3,-9
Cc1nn(-c2ccccc2)cc1/C=N/O,1,0,-1,29,8,24
